Source: PubChem (National Center for Advancing Translational Sciences (NCATS))
Most compounds without a hit are left out; they make up all but 18% or so of the library.
TDP1 inh – inhibitors of human tyrosyl-DNA phosphodiesterase TDP1; Potency, µM (doses to about 130 µM), inactives show at the top dose activity change, negative = inhibition, hits mostly inhibitors; 350,000 tested, 0.28% active; Q9NUW8; recombinant TDP1, AlphaScreen DNA substrate cleavage; also: potency is read from the fitted curve at half-maximal effect; nearly all actives have a fitted effect of over 40% in size
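Signal: AlphaScreen proximity between streptavidin donor and anti-FITC acceptor beads on intact substrate. Reaction: Tdp1 1 nM, substrate 15 nM final, 5 min RT after 15 min compound preincubation.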
CtBP-E1A inh – CtBP/E1A binding inhibition; AlphaScreen GST-E1A/His-CtBP binding, 1536-well; active compounds read low; activity change, % (concentration not given with the values); 340,000 tested, 0.49% active; in the data active = activity change below about -65%; inconclusive = mostly about -30% to -63%
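Protein mix (5X: 125 nM each GST-E1A, His-CtBP) was incubated with pinned compound 2 h at 37 deg C in dark, in 50 mM Tris pH 8.0 buffer with 300 mM NaCl. Glutathione donor and nickel acceptor beads followed; AlphaScreen signal read after 1 h.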
DT40 TDP1 no CPT – qHTS for Inhibitors of human tyrosyl-DNA phosphodiesterase 1 (TDP1): qHTS in cells in absence of CPT; DT40 Tdp1-/- hTDP1 cells, no CPT, ATP luminescence, 48 h; Potency, µM (highest dose often 46.2 µM), for inactives: at the highest dose activity change, negative = growth inhibition, hits mostly inhibitors; 420,000 tested, 15% active; AID 686978, 2013; also: potency is read from the fitted curve at half-maximal effect; nearly all actives have a fitted effect of over 55% in size
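Growth of hTDP1-complemented DT40 Tdp1-knockout cells is measured by ATP luminescence after at least 48 hr compound exposure at 37 °C, with DMSO substituting for the 20 nM CPT used in the parallel screen.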
IL1B secr inh – inhibitors of inflammasome signaling (IL-1 beta secretion). activity change, % at 57.5 µM. 360,000 tested, 4.7% active. THP-1 LPS/ATP IL-1B secretion, AlphaLISA, 16 h; active compounds read low. AID 743279; in the data active = activity change below about -50%; inconclusive = mostly about -30% to -49%
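THP-1 cells pretreated 1 hr with compounds (up to 57.5 uM final), then stimulated with LPS (250 ng/mL final) plus ATP (1.25 mM final); secreted IL-1B measured by AlphaLISA after 16 hr, decreased signal indicating inhibition.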
TDP1 cell CPT – growth inhibition of DT40 Tdp1-/-;hTDP1 cells with camptothecin (screen for TDP1 inhibitors) | Potency, µM (doses to about 46.2 µM), for the others: top-dose activity change, negative = growth inhibition, actives largely listed as inhibitors | chicken DT40 Tdp1-/-;hTDP1 cells + 20 nM CPT, ATP luminescence, 48 h | 420,000 tested, 12% active; also: potency is read from the fitted curve at half-maximal effect; nearly all actives have a fitted effect of over 55% in size
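Chicken DT40 Tdp1-/- cells stably complemented with human TDP1 were seeded at 400 cells/well in medium containing 20 nM camptothecin, exposed to pin-transferred compounds, and grown at 37 °C for at least 48 hr. Viability was read as ATP luminescence.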
Six1-Eya2 blk – blocks human Six1 binding to Eya2; Q15475+O00167; AlphaScreen GST-Six1/His-Eya2 binding, biochemical; active compounds read low; activity change, % (test concentration not listed); 360,000 tested, 0.56% active; AID 651725; in the data active = activity change below about -65%; inconclusive = mostly about -30% to -63%
Target sequence (O00167 whole entry, looked up): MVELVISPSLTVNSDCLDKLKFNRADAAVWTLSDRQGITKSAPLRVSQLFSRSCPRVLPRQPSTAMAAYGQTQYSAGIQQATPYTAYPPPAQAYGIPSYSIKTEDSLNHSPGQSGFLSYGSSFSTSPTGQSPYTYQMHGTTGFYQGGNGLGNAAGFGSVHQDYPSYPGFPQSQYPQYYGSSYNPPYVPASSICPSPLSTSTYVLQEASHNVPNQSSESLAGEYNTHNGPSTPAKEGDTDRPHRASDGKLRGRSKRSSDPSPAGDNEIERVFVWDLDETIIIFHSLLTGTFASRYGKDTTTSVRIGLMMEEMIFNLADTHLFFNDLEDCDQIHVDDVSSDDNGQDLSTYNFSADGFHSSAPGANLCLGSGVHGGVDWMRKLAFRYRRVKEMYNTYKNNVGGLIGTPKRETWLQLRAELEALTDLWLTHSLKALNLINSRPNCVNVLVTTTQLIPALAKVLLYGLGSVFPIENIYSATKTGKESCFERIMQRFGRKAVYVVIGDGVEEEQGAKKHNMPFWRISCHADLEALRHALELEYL
Target sequence (Q15475 whole entry, looked up): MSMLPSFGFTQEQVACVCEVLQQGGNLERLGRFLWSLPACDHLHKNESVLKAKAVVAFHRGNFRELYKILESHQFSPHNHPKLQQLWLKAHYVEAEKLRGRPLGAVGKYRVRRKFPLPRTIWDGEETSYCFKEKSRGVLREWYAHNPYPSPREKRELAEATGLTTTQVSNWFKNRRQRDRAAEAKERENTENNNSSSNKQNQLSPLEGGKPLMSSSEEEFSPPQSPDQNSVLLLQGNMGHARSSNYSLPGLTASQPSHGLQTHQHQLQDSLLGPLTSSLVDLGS
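Compounds are tested against tagged Six1 and Eya2 proteins bridged by glutathione donor and nickel acceptor beads; after a one-hour incubation at 37 °C without light, AlphaScreen emission is recorded.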
Starred values were filed as active, the others as inactive; [ ] = another dose, or the depositor's remark. Unless noted, calls follow the shape of the dose curve; as a rule, active = well fitted curve in the direction sought with a large enough effect; inconclusive = small, poorly fitted or top-dose-only effect, or another doubt; inactive = no such curve, though single readings can be large; an effect the other way counts as inactive or inconclusive. % is scaled to controls: 0 for no effect and ±100 for the full control effect.

Results for O[C@H]1C[C@H](c2ccccc2)N(CC2CCCCC2)C[C@@H]1n1cc(-c2ccc(F)cc2)nn1 ?
CtBP-E1A inh: 3.3; DT40 TDP1 no CPT: 14.6µM*; IL1B secr inh: 17.1; TDP1 cell CPT: 23.1µM*; Six1-Eya2 blk: 1.5

What do the screens show for `Cc1ccc2c(c1)C=CC(C#N)N2C(=O)Oc1ccccc1` (centres undefined)?
CtBP-E1A inh: 0.0; DT40 TDP1 no CPT: 16.4µM*; IL1B secr inh: inconclusive; TDP1 cell CPT: 18.4µM*; Six1-Eya2 blk: 19.9

Results for O=C1NC(=O)N(c2ccc(Cl)cc2)C(=O)/C1=C/c1coc2ccc(O)cc2c1=O ?
CtBP-E1A inh: -3.9; DT40 TDP1 no CPT: 14.6µM*; IL1B secr inh: inconclusive; TDP1 cell CPT: 14.6µM*; Six1-Eya2 blk: -11.3

What do the screens show for `COc1ccc(C(C)=O)cc1CC(C(=O)c1ccccc1)N(C)C` (centres undefined)?
TDP1 inh: 1.1%; CtBP-E1A inh: -0.3; DT40 TDP1 no CPT: inconclusive; IL1B secr inh: 6.0; TDP1 cell CPT: inconclusive; Six1-Eya2 blk: -8.9

What do the screens show for `Oc1cc(Cl)ccc1Oc1ccc(Cl)cc1Cl`?
TDP1 inh: 2.1%; CtBP-E1A inh: -1.2; DT40 TDP1 no CPT: 23.1µM*; IL1B secr inh: -69.7*; TDP1 cell CPT: 7.7µM*; Six1-Eya2 blk: -6.1

What do the screens show for `COc1ccc(OC(=O)Nc2ccc([N+](=O)[O-])cc2OC)cc1`?
TDP1 inh: -0.6%; DT40 TDP1 no CPT: inconclusive; IL1B secr inh: -3.6; TDP1 cell CPT: -29.2%; Six1-Eya2 blk: -1.7

How did C=CC[C@]1(O)CC[C@H]2[C@@H]3CCC4=CCCC[C@@H]4[C@H]3CC[C@@]21C do in these assays?
DT40 TDP1 no CPT: 0.4%; TDP1 cell CPT: -29.2%

What do the screens show for `S=C(S)N1CCNCC1`?
DT40 TDP1 no CPT: -16.5%; TDP1 cell CPT: -13.6%

Results for CC(C)Oc1ccc(C2(C#N)CC[N+](C)(C)CC2)cc1 ?
TDP1 inh: -1.2%; CtBP-E1A inh: -2.3; DT40 TDP1 no CPT: -4.1%; IL1B secr inh: 0.0; TDP1 cell CPT: 10.1%; Six1-Eya2 blk: 6.5

How did CCOC(CN1CCN(CC(C)C(=O)c2ccccc2)CC1)c1ccccc1 (centres undefined) do in these assays?
DT40 TDP1 no CPT: 26.6µM*; TDP1 cell CPT: inconclusive

Results for O=c1[nH]c2ccccc2n1C1CCN(Cc2ccc(-c3nc4ccc(F)cc4nc3-c3ccccc3)cc2)CC1 ?
CtBP-E1A inh: -5.3; DT40 TDP1 no CPT: 6.51µM*; IL1B secr inh: -61.2*; TDP1 cell CPT: 4.11µM*; Six1-Eya2 blk: -15.8

How did Cc1cccc(N2CCN(C(=O)CCCCn3c(=O)[nH]c4ccsc4c3=O)CC2)c1C do in these assays?
TDP1 inh: 5.9%; DT40 TDP1 no CPT: 18.4µM*; TDP1 cell CPT: inconclusive

How did COc1ccc(CN2Cc3cc(-c4ccc(OC)cc4)ccc3-n3nncc3C2)cc1 do in these assays?
CtBP-E1A inh: -24.4; DT40 TDP1 no CPT: 18.4µM*; IL1B secr inh: -1.5; TDP1 cell CPT: 20.6µM*; Six1-Eya2 blk: -26.4

How did CCN(CC)c1ccccc1 do in these assays?
TDP1 inh: 0.1%; CtBP-E1A inh: 0.3; DT40 TDP1 no CPT: -7.5%; IL1B secr inh: 30.9; TDP1 cell CPT: -3.7%; Six1-Eya2 blk: -0.7

How did C[n+]1ccc(-c2cc[n+](C)cc2)cc1 do in these assays?
CtBP-E1A inh: 4.3; DT40 TDP1 no CPT: -3.8%; IL1B secr inh: -26.7; TDP1 cell CPT: -0.8%; Six1-Eya2 blk: 1.7
